# Data taken from PubChem BioAssay (NCATS).
# Several values for one entry are separate records, joined by “and”; a condition that tells them apart may be missing. Equal values may be shown once. Activity calls are given as the source filed them. A call without a number means that no potency is given here. Unless noted, the call rests on the fitted dose curve; in most records, active means well fitted cell-killing curve with a large enough effect; inconclusive means small, poorly fitted or top-dose-only effect; inactive means flat fitted curve, though single readings scatter.
# Key:
# [1] = Cell Viability - LYMP2-025 (AID 976); further: series mostly up to about 92 µM
# Procedure, shortened: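 Luminescent ATP readout after 24 hr treatment of a human lymphoblastoid line (LYMP2-025, 2500 cells/well, 37 C). Reagent developed 30 min at room temperature; AC50 fitted with the Hill equation.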
# [2] = Cell Viability - LYMP2-002 (AID 977);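 further: series mostly up to about 92 µM; compound exposure lasted 24 h at 37 °C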
# Procedure, shortened: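 Human lymphoblastoid cells (2500/well) in complete medium were preincubated 5 hr at 37 C, then exposed to compounds for 24 hr at 37 C. Intracellular ATP was read by CellTiter-Glo luminescence; AC50 came from Hill-equation concentration-response fits.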
# [3] = Cell Viability - LYMP2-006 (AID 978); further: series mostly up to about 92 µM; nearly all actives have a fitted effect of over 60% in size
# Procedure, shortened: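 Cells are seeded at 2500 per well and rested 5 hr at 37 C. Compounds are added across a concentration series for 24 hr at 37 C, after which ATP is quantified by luciferase luminescence.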
# [4] = Cell Viability - LYMP2-007 (AID 979);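 further: cells exposed to compound for 24 h before reading; nearly all actives have a fitted effect of over 60% in size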
# Procedure, shortened: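 Measured via luciferase-based ATP quantitation: lymphoblastoid cells, 24 hr compound exposure at 37 C, AC50 from Hill fits.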
# [5] = Cell Viability - LYMP2-008 (AID 980); further: nearly all actives have a fitted effect of over 60% in size
# Procedure, shortened: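 Measured: ATP-dependent luminescence, proportional to viable cell number, in human lymphoblastoid cells treated 24 hr with compound in complete culture medium. Values are AC50s from Hill-equation modelling of qHTS titrations.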
# [6] = Cell Viability - LYMP2-012 (AID 982);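 further: cellular ATP by luciferase luminescence where a drop means cytotoxicity; cells exposed to compound for one day before reading; nearly all actives have a fitted effect of over 55% in size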
# [7] = Cell Viability - LYMP2-014 (AID 983); further: series mostly up to about 92 µM; nearly all actives have a fitted effect of over 50% in size
# Procedure, shortened: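 Quantitative HTS in lymphoblastoid cells: 24 hr compound exposure, then CellTiter-Glo ATP luminescence. Positive control was tetraoctylammonium bromide, 6.4pM to 92 uM.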
# [8] = Cell Viability - LYMP2-016 (AID 984); further: nearly all actives have a fitted effect of over 55% in size
# Procedure, shortened: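 Cells were seeded at 2500 per well and rested 5 hr before a 24 hr compound exposure at 37 C. Viability was then gauged as cellular ATP by luciferase luminescence, with AC50 values fitted to the Hill equation.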
# [9] = Cell Viability - LYMP2-018 (AID 985); further: nearly all actives have a fitted effect of over 50% in size
# Procedure, shortened: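 In this qHTS viability assay, cells are treated for 24 hr and cellular ATP is quantified by luciferase-based luminescence, with tetraoctylammonium bromide as positive control.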
# [10] = Cell Viability - LYMP2-020 (AID 986); further: series mostly up to about 92 µM; nearly all actives have a fitted effect of over 55% in size
# Procedure, shortened: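 Cells at 2500 per well receive a 24 hr compound exposure at 37 C. Viability is measured as ATP-dependent luciferase luminescence, with AC50 modeled from qHTS concentration-response curves.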
# [11] = Cell Viability - LYMP2-024 (AID 988); further: nearly all actives have a fitted effect of over 60% in size
# Procedure, shortened: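 Cells at 2500 per well received compound for 24 hr after a 5 hr settling period. Viability was scored by CellTiter-Glo luminescence, with AC50 from Hill fits.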
# [12] = Cell Viability - LYMP2-026 (AID 989); further: nearly all actives have a fitted effect of over 50% in size
# Procedure, shortened: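 Acute toxicity screen in complete culture medium, with 24 hr compound exposure at 37 C. Viability read as cellular ATP via luciferase reaction, with tetraoctylammonium bromide (6.4pM to 92 uM) as positive control.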
# [13] = Cell Viability - LYMP1-002 - Assay at 24 hr (AID 993)
# Procedure, shortened: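 Viability was judged from intracellular ATP using a luciferase read-out, following a 24-hour compound incubation at 37 C of lymphoblastoid cells seeded at 2500 per well. Concentration-response data were fitted to the Hill equation for AC50.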
# [14] = qHTS Assay for Identification of Small Molecule Inducers of Hypoxia Response (AID 2120; active means well fitted curve in the direction sought with a large enough effect in the signal ratio, with a control signal flat, not every such curve was filed as active; inconclusive means small, poorly fitted or top-dose-only effect, or a change in a side signal; inactive means no such curve, though single readings can be large or run the other way; the % refers to the signal ratio)
# Procedure, shortened: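 HRE-bla ME-180, 2500 cells/well, 0.5% dialyzed FBS medium; cpd titration, 17 h 37 degrees C; CCF4 2.5 h RT; Ex 405, Em 460/530 ratio -> %Activity, AC50.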
# [15] = molecular target: Estrogen receptor (Homo sapiens) (UniProt P03372); test: qHTS assay for small molecule antagonists of estrogen receptor alpha signaling (AID 588513; active means well fitted curve in the direction sought with a large enough effect in the signal ratio, with a control signal flat, not every such curve was filed as active; inconclusive means small, poorly fitted or top-dose-only effect, or effect the other way, or a change in a side signal; inactive means no such curve, though single readings can be large or run the other way; the % refers to the signal ratio; further: potency means the concentration at half of the fitted maximal effect)
# Chain of Estrogen receptor (Homo sapiens) (P03372 whole entry, looked up): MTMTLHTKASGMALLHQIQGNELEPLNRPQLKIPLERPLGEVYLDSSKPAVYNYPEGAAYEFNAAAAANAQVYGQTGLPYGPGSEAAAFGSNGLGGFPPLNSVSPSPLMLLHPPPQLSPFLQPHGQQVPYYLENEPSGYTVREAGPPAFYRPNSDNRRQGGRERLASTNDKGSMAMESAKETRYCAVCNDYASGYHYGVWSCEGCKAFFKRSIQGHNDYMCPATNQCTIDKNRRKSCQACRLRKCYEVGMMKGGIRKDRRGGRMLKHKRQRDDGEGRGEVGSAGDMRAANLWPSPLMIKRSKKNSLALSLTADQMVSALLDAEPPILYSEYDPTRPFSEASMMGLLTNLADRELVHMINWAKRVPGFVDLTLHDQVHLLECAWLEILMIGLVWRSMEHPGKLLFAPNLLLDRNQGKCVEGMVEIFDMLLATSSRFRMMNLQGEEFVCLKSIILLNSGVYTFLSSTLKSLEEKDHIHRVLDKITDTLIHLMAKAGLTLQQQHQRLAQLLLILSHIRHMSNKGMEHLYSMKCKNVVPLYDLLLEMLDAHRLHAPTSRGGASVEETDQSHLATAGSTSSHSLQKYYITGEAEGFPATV
# Procedure, shortened: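 Fluorescence from CCF4 substrate after 2 h at room temperature gave reporter activity; cells had been exposed to compound and 0.5nM 17-beta-estradiol for 18 h at 37 C. Hill-equation fitting yielded IC50 and maximal response.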
# [16] = molecular target: Estrogen receptor (Homo sapiens) (UniProt P03372); test: qHTS assay for small molecule agonists of estrogen receptor alpha signaling (AID 588514; calls by dose curve; further: potency means the concentration at half of the fitted maximal effect; nearly all actives have a fitted effect of over 70% in size)
# Procedure, shortened: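 Fluorescence from CCF4 cleavage reports ER-alpha-driven beta-lactamase expression in HEK 293 cells treated 18 hrs at 37 C. Data normalized to 17-beta-estradiol (20 nM) and DMSO, fitted to Hill equation.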
# [17] = molecular target: Androgen receptor (Homo sapiens) (UniProt P10275); test: qHTS assay for small molecule antagonists of androgen receptor signaling (AID 588516; active means well fitted curve in the direction sought with a large enough effect in the signal ratio, with a control signal flat, not every such curve was filed as active; inconclusive means small, poorly fitted or top-dose-only effect, or effect the other way, or a change in a side signal; inactive means no such curve, though single readings can be large or run the other way; the % refers to the signal ratio; further: potency means the concentration at half of the fitted maximal effect)
# Chain of Androgen receptor (Homo sapiens) (P10275 whole entry, looked up): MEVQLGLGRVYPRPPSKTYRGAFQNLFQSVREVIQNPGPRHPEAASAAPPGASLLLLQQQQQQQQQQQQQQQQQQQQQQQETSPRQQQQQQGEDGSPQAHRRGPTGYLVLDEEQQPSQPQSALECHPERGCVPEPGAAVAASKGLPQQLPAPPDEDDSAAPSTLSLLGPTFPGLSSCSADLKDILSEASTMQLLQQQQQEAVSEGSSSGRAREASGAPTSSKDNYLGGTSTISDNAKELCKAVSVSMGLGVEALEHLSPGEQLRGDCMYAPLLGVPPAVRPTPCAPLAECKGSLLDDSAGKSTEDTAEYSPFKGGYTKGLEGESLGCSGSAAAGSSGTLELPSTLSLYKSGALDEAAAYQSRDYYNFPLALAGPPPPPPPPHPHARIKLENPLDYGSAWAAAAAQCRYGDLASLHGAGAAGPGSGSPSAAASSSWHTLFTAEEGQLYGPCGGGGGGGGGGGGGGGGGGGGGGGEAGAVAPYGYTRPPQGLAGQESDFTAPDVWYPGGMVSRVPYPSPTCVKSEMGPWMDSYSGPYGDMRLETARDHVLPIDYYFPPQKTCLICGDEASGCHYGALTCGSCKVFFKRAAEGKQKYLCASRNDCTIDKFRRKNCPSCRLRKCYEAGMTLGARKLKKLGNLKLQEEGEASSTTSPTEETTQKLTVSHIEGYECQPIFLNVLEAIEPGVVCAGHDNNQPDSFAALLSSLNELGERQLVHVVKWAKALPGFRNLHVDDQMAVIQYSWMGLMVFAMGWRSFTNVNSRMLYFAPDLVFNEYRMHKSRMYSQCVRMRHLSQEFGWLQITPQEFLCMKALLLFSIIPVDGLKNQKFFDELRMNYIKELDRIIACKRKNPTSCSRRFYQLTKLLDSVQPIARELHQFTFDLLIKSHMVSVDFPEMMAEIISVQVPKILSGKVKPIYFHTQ
# Procedure, shortened: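 Cells were plated and incubated 5 h, compounds added in titration, then R1881 (10 nM final) as agonist. After 16 h at 37 C, CCF4 substrate was loaded for 2 h at room temperature and fluorescence measured.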
# [18] = molecular target: Peroxisome proliferator-activated receptor gamma (Homo sapiens) (UniProt P37231); test: qHTS assay for small molecule agonists of peroxisome proliferator-activated receptor gamma signaling (AID 588536; active means well fitted curve in the direction sought with a large enough effect in the signal ratio, with a control signal flat, not every such curve was filed as active; inconclusive means small, poorly fitted or top-dose-only effect, or effect the other way, or a change in a side signal; inactive means no such curve, though single readings can be large or run the other way; the % refers to the signal ratio)
# Chain of Peroxisome proliferator-activated receptor gamma (Homo sapiens) (P37231 whole entry, looked up): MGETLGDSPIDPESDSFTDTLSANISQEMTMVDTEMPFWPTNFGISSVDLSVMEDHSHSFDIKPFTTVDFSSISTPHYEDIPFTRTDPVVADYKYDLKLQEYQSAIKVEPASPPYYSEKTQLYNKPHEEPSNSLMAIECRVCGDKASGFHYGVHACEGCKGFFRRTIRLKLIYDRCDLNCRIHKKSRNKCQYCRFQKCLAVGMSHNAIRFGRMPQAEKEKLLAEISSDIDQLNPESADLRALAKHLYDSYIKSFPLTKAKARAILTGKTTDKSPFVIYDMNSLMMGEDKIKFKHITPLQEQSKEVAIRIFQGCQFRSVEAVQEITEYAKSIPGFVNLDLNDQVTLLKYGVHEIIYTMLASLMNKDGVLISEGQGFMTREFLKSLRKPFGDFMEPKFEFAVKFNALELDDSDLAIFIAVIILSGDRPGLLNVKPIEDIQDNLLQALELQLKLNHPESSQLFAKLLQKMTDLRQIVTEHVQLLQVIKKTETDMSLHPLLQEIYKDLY
# Procedure, shortened: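 This is an agonist-mode beta-lactamase reporter assay in HEK293 PPAR-gamma-UAS-bla cells with 1% charcoal/dextran FBS. Compound titrations ran 16 h at 37 C before CCF4 detection. EC50 and efficacy are Hill fits scaled to 2 uM rosiglitazone (100%) and DMSO basal.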
# [19] = molecular target: Peroxisome proliferator-activated receptor gamma (Homo sapiens) (UniProt P37231); test: qHTS assay for small molecule antagonists of peroxisome proliferator-activated receptor gamma signaling (AID 588537; active means well fitted inhibition curve with a large enough effect in the signal ratio, with a control signal flat, not every such curve was filed as active; inconclusive means small, poorly fitted or top-dose-only effect, or effect the other way, or a change in a side signal; the % refers to the signal ratio;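 further: reporter cells co-stimulated with 50 nM rosiglitazone agonist during compound treatment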)
# Procedure, shortened: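 Cell-based beta-lactamase assay; GW9662 served as the antagonist control. Stimulation used rosiglitazone, final 50 nM, 16 h, 37 C.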
# [20] = qHTS assay for small molecule agonists of retinoid X receptor alpha signaling (AID 588544); details: HEK293T RXRa-UAS-bla, beta-lactamase reporter, 18 h; 530 nm emission
structure (smiles),measurement,setting,value
C[C@H]1CCCC(=O)CCC/C=C/c2cc(O)cc(O)c2C(=O)O1,Potency,[1],inactive
same,Potency,[2],inactive
same,Potency,[3],inactive
same,Potency,[4],inactive
same,Potency,[5],inactive
same,Potency,[6],inactive
same,Potency,[7],inactive
same,Potency,[8],inactive
same,Potency,[9],inactive
same,Potency,[10],inactive
same,Potency,[11],inactive
same,Potency,[12],inactive
same,Potency,[13],inactive
same,outcome,[14],inactive
same,Potency,[15],14.1 µM [inconclusive] (active)
same,Potency,[16],0.01 µM (active)
same,Potency,[17],44.7 µM (active)
same,outcome,[18],inactive
same,Potency,[19],inactive
same,max response,[20],-13.4% and 26.9%
